Records with an inconclusive call do not appear. Unmarked numbers belong to inactive results. Active and inactive are the calls of the source. Calls come from the whole dose curve; as a rule, active = well fitted activation curve with a large enough effect; inconclusive = small, poorly fitted or top-dose-only effect; inactive = no such curve, though single readings can be large or run the other way.
These compounds were tested against Rap guanine nucleotide exchange factor 4 (Homo sapiens) (UniProt Q8WZA2) (assay: Confirmatory qHTS for agonist of cAMP-regulated guanine nucleotide exchange factor 4 (EPAC2) (AID 1645884;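 note: nucleotide exchange releases bodipy-GDP from Rap1 and this lowers its fluorescence; nearly all actives have a fitted effect of over 65% in size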)). Conditions: EPAC2 GEF activity, Rap1B-BODIPY-GDP fluorescence; series mostly up to 154 µM; activation: at the top concentration.
% is set by controls: 0 for no effect and ±100 for the full control effect; potency is the fitted concentration of half-maximal effect.

Chain of Rap guanine nucleotide exchange factor 4 (Homo sapiens) (Q8WZA2 whole entry, looked up): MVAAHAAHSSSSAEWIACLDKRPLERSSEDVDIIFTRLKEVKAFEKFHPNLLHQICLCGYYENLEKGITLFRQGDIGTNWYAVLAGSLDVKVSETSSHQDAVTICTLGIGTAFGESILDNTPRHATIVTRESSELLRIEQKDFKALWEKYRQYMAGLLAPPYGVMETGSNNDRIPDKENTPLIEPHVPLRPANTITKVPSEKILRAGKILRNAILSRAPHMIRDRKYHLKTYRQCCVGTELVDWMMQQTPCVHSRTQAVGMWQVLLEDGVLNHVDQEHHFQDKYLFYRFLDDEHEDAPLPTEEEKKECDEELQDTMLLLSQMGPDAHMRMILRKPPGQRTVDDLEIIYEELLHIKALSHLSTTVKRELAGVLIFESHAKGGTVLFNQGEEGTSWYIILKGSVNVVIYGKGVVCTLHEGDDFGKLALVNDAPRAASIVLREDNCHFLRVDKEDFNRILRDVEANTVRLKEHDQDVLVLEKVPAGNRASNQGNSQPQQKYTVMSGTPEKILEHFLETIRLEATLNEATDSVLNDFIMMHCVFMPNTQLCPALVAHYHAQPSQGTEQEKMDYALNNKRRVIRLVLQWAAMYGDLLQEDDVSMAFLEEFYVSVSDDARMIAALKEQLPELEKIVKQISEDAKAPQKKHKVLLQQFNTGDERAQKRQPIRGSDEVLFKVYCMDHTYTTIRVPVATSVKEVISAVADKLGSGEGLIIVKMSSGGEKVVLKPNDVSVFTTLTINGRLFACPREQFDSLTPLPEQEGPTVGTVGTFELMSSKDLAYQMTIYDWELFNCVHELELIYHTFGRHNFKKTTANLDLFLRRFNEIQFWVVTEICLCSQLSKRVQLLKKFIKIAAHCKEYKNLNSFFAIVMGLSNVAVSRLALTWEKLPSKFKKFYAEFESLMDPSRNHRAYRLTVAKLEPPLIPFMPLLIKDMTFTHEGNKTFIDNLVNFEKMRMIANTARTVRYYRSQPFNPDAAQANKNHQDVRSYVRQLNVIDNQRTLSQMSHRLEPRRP

Compound | activation | Potency
CCOP(=O)(OCC)C(Cc1ccccc1)N=C(c1ccccc1)c1ccccc1 (stereo not given) | 2.26% [at 17.1 µM, percent relative to cAMP agonist control] | 
Cc1cc(Br)cc(Cl)c1OC(=O)c1ccncc1 | 1.7% | 
O=C(CCC1N=C2c3ccccc3N=C(SCc3ccc(Cl)cc3)N2C1=O)NCc1cccs1 (stereo not given) | -13% [at 83.8 µM, percent relative to cAMP agonist control] | 
COc1ccc(N=C2SC(C(=O)Nc3ccc(C(=O)O)cc3)CC(=O)N2Cc2cccs2)cc1 (stereo not given) | -0.227% [at 17.1 µM, percent relative to cAMP agonist control] | 
C=CCc1cccc(CNc2c(C)cc(C)cc2C)c1O | 1.83% | 
CCOc1cc(-c2c(C#N)c(N)nc3c2CCCC3C)ccc1O (stereo not given) |  | 398 nM (active)
COc1ccc(OC)c(N2C(=O)[C@@H]3C(c4ccccc4Cl)=NO[C@@H]3C2=O)c1 | -14.3% | 
Cc1nn(CCc2nn[nH]n2)c2nc(-c3ccc(Br)cc3)cc(C(F)(F)F)c12 | -29.1% | 
O=C(C=Cc1ccccc1)c1c[nH]c2ccccc2c1=O | 5.37% [at 17.1 µM, percent relative to cAMP agonist control] | 
CCOc1ccc(/C=C/C(=O)c2c(O)c3ccccc3oc2=O)cc1 | -9.5% | 
COc1cc(O)c(C=NN2C(=O)CSC2=S)c(OC)c1 | -5.68% | 
Cc1ccc(CN(C(=O)COc2cccc([N+](=O)[O-])c2)c2ccccn2)cc1 | -14.2% [at 83.8 µM, percent relative to cAMP agonist control] | 
N#C/C(=C/c1cccn1-c1cccc(C(=O)O)c1)c1ccc(F)cc1 | -0.882% [at 17.1 µM, percent relative to cAMP agonist control] | 
CCN=C1S/C(=C\c2ccc(-c3cccc(C(=O)O)c3)o2)C(=O)N1CC | -19.9% | 
O=C(Nc1cc(C(F)(F)F)ccc1Cl)c1nc2ccccc2nc1N1CCCCC1 | -52% [at 83.8 µM, percent relative to cAMP agonist control] | 
CC1(Cc2cc(Cl)ccc2C(F)(F)F)C(=O)Nc2cc(F)ccc21 (stereo not given) | 5.2% [at 17.1 µM, percent relative to cAMP agonist control] | 
COC1=CC(=O)C(C2CC(=O)c3c(O)cc(O)cc3O2)=CC1=O (stereo not given) | 9.22% [at 17.1 µM, percent relative to cAMP agonist control] | 
O=C(O)C/C(=C\c1cc(Cl)c2c(c1)OCO2)c1nc2ccccc2s1 | -1.81% [at 17.1 µM, percent relative to cAMP agonist control] | 
O=C1C=CC(c2ccccc2)(c2ccccc2)CC1 | 8.73% [at 17.1 µM, percent relative to cAMP agonist control] | 
COc1ccccc1C(=O)Nc1nnc(SCc2cc(=O)c3ccccc3[nH]2)s1 | 7.54% [at 83.8 µM, percent relative to cAMP agonist control] | 

Compound | activation | Potency
CC(C)(C)NC(=O)NC(=O)CN1CCN(S(=O)(=O)c2ccc3c(c2)CCCC3)CC1 | -5.51% [at 17.1 µM, percent relative to cAMP agonist control] | 
CC(C)CCNc1nc(-c2ccco2)c2c(c1C#N)CCCC2 | -10.2% | 
CC1=Nc2ccccc2N=C(NC(=O)/C=C/C(=O)O)C1c1ccccc1 (stereo not given) | -14.3% | 
CCOC(=O)N(C)c1c(CC)nc2c(OCc3ccc(C(F)(F)F)cc3)cccn12 | -13% | 
CC(=Cc1ccccc1)C=C1SC(=S)N(CCCC(=O)Nc2ccc(C(=O)O)cc2)C1=O | -19.9% | 
O=C(Cn1ncc(Cl)c(Cl)c1=O)NC(=O)NC1CCCCC1 | 3.69% [at 17.1 µM, percent relative to cAMP agonist control] | 
CC(=O)c1sc2nc(-c3ccco3)ccc2c1N | 2.54% | 
COc1ccc(C(CCN(Cc2ccc(OC)c(OC)c2)C(C)=O)C(C)C)cc1 (stereo not given) | 4.46% | 
CCOP(=O)(OCC)C(Cc1ccc(OC)c(OC)c1)N=C(c1ccccc1)c1ccccc1 (stereo not given) | 4.61% [at 17.1 µM, percent relative to cAMP agonist control] | 
Cc1onc(-c2c(F)cccc2Cl)c1C(=O)OCc1cnc(Cl)s1 | 8.88% | 
Cc1ccc(C)n1-c1ccc(C(=O)/C=C/N(C)C)cc1 | 4.94% [at 17.1 µM, percent relative to cAMP agonist control] | 
O=C(COC(=O)c1ccc2c(c1)C(=O)N(Cc1ccncc1)C2=O)Nc1ccccc1[N+](=O)[O-] | 2.45% | 
CCN(C(=O)c1noc2c1COc1ccc(C)cc1-2)c1cccc(C)c1 | 0% [at 83.8 µM, percent relative to cAMP agonist control] | 
CCOC(=O)N1CCC(Nc2nc3ccccc3n3cnnc23)CC1 | 3.86% [at 17.1 µM, percent relative to cAMP agonist control] | 
C[C@@H]1COC(=O)[C@H](NC(=O)OCC2c3ccccc3-c3ccccc32)C/C=C\C[C@@H](CC(=O)N[C@H](CO)Cc2ccccc2)C(=O)N1 | 2.82% [at 17.1 µM, percent relative to cAMP agonist control] | 
COc1ccccc1-n1c(C)c(C(=O)O)c2cc(OC)c3ccccc3c21 | 5.44% | 
CCOC(=O)C(C)Sc1nc(-c2ccco2)cc(C(F)(F)F)c1C#N (stereo not given) | 0.901% [at 17.1 µM, percent relative to cAMP agonist control] | 
Cc1ccc(C)c(CSC2=NC(C)(C)Nc3ccccc32)c1 | 13.2% [at 83.8 µM, percent relative to cAMP agonist control] | 
C[C@@H]1ON(C)[C@H]2C[C@H]3c4[nH]c5ccc(-c6ccc7c(c6)OCO7)cc5c4CCN3C(=O)[C@@H]12 | 1.59% [at 17.1 µM, percent relative to cAMP agonist control] | 
O=C(c1ccc2c(c1)CCCC2)N1CCN(c2nc3ccc(F)cc3s2)CC1 | 13.6% [at 83.8 µM, percent relative to cAMP agonist control] | 

From PubChem BioAssay (NCATS)
